Measurements as given in ChEMBL document CHEMBL1961873, “Compounds: GSK PKIS; Assays: Nanosyn kinase panel” (2012).

Legend:
[1] = molecular target: T1, Muscle, skeletal receptor tyrosine-protein kinase (Homo sapiens) (UniProt O15146); conditions: at 1 µM;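 note: reported value is the mean percent inhibition of MuSK kinase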
T1 sequence (whole entry): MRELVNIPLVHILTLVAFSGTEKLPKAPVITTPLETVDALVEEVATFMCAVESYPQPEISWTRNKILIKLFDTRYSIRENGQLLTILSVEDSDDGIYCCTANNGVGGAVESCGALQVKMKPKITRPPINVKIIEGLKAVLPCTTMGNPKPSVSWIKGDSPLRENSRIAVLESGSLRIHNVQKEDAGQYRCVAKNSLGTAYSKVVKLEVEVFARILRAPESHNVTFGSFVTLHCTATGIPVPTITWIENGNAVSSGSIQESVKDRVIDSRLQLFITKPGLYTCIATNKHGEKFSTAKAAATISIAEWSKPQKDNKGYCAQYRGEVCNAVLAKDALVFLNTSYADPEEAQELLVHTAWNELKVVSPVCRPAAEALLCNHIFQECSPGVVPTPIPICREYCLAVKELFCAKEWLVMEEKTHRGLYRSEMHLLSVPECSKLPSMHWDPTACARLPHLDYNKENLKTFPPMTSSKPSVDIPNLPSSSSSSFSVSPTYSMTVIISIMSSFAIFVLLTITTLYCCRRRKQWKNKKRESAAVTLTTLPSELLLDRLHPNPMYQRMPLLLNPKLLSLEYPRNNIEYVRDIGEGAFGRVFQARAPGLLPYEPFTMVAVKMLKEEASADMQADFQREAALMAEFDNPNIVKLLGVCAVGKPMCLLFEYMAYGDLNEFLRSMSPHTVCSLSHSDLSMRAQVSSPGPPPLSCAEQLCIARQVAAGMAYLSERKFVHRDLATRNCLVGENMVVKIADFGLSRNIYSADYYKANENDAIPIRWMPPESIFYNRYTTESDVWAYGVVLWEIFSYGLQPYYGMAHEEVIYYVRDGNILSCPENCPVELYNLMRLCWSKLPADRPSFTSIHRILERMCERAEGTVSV

[2] = molecular target: Platelet-derived growth factor receptor alpha (Homo sapiens) (UniProt P16234); conditions: at 0.1 µM
Platelet-derived growth factor receptor alpha (Homo sapiens), sequence (P16234 whole entry): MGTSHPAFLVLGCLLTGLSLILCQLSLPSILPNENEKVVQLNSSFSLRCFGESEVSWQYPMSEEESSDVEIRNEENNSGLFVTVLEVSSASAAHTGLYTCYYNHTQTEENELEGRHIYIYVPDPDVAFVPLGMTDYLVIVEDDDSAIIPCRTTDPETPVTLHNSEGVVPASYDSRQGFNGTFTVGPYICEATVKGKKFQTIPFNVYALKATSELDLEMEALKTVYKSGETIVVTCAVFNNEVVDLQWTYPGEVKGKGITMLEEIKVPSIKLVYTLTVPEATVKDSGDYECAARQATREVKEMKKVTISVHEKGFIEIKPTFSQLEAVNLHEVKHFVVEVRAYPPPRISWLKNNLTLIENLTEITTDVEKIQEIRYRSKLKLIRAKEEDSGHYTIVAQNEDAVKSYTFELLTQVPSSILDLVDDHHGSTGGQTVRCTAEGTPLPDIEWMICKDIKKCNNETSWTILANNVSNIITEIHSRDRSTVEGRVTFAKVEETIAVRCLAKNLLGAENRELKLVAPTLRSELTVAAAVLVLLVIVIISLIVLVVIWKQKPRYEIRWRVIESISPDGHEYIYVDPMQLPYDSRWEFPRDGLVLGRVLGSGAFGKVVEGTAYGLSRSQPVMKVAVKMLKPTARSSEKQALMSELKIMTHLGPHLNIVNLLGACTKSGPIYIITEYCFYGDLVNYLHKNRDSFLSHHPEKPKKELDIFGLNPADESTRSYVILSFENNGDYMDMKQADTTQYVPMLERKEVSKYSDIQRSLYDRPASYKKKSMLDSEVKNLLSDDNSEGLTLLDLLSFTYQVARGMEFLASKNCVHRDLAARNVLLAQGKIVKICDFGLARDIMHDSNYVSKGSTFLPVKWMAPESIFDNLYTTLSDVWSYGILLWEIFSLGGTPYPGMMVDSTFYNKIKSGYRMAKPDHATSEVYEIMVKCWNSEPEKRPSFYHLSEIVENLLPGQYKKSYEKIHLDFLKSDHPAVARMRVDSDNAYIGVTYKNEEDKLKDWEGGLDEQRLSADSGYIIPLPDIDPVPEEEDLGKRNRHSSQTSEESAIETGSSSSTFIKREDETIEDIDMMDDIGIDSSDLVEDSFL

[3] = molecular target: Platelet-derived growth factor receptor alpha (Homo sapiens) (UniProt P16234); conditions: at 1 µM
[4] = test system: Platelet-derived growth factor receptor alpha (Homo sapiens), P16234 [D842V]; conditions: at 0.1 µM
Platelet-derived growth factor receptor alpha (Homo sapiens), P16234 [D842V], sequence (P16234 whole entry D842V): as the sequence (P16234 whole entry) above, with D842V counted along it

[5] = test system: Platelet-derived growth factor receptor alpha (Homo sapiens), P16234 [D842V]; conditions: at 1 µM
[6] = test system: Platelet-derived growth factor receptor alpha (Homo sapiens), P16234 [T674I]; conditions: at 0.1 µM
[7] = test system: Platelet-derived growth factor receptor alpha (Homo sapiens), P16234 [T674I]; conditions: at 1 µM
[8] = test system: Platelet-derived growth factor receptor alpha (Homo sapiens), P16234 [V561D]; conditions: at 0.1 µM
Platelet-derived growth factor receptor alpha (Homo sapiens), P16234 [V561D], sequence (P16234 whole entry V561D): as the sequence (P16234 whole entry) above, with V561D counted along it

[9] = test system: Platelet-derived growth factor receptor alpha (Homo sapiens), P16234 [V561D]; conditions: at 1 µM
[10] = molecular target: Platelet-derived growth factor receptor beta (Homo sapiens) (UniProt P09619); conditions: at 0.1 µM
[11] = molecular target: Platelet-derived growth factor receptor beta (Homo sapiens) (UniProt P09619); conditions: at 1 µM
[12] = molecular target: Tyrosine-protein kinase FRK (Homo sapiens) (UniProt P42685); conditions: at 0.1 µM
Tyrosine-protein kinase FRK (Homo sapiens), sequence (P42685 whole entry): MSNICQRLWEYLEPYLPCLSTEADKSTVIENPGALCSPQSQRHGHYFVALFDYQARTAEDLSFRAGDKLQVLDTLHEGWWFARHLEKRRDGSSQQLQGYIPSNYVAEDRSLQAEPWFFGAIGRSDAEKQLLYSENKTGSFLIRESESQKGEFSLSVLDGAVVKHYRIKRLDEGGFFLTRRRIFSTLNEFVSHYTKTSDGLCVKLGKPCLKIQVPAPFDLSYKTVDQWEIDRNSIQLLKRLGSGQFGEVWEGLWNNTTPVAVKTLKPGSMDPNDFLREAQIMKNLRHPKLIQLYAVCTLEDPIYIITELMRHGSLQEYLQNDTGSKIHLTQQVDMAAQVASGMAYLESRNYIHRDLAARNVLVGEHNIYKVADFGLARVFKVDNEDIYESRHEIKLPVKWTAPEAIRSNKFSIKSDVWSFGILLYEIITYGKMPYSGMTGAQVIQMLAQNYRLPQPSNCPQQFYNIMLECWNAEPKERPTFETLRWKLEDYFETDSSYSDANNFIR

[13] = molecular target: Tyrosine-protein kinase FRK (Homo sapiens) (UniProt P42685); conditions: at 1 µM
[14] = molecular target: Protein-tyrosine kinase 2-beta (Homo sapiens) (UniProt Q14289); conditions: at 0.1 µM
[15] = molecular target: Proto-oncogene tyrosine-protein kinase receptor Ret (Homo sapiens) (UniProt P07949); conditions: at 0.1 µM
Proto-oncogene tyrosine-protein kinase receptor Ret (Homo sapiens), sequence (P07949 whole entry): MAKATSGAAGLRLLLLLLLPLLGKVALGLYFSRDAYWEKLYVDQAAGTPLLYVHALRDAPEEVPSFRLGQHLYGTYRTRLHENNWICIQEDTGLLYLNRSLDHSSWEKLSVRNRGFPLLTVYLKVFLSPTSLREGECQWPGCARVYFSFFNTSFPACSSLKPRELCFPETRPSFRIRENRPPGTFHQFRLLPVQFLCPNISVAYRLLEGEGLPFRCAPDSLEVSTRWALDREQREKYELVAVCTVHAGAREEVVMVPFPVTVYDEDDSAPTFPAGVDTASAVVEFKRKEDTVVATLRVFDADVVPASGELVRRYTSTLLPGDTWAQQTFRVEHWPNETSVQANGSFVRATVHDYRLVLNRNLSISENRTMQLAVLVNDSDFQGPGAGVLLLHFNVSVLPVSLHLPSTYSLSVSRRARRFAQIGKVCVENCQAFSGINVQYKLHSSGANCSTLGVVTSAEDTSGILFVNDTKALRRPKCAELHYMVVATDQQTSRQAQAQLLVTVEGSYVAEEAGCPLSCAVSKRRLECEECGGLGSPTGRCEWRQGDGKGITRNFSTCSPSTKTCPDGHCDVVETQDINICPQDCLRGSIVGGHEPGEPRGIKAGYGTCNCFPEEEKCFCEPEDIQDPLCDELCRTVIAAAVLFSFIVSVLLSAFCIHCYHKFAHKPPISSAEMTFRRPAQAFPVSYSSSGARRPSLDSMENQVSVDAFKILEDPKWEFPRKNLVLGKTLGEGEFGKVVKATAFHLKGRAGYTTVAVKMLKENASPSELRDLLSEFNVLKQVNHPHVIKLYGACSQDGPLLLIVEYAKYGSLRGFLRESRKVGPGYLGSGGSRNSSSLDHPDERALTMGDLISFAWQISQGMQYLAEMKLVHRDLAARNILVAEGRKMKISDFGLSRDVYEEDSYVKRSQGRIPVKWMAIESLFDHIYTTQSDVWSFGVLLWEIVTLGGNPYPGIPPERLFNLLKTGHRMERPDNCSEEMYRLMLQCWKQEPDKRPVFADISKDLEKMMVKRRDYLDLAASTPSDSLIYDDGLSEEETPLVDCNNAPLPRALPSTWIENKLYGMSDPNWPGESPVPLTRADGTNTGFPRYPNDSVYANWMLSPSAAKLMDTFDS

[16] = molecular target: Proto-oncogene tyrosine-protein kinase receptor Ret (Homo sapiens) (UniProt P07949); conditions: at 1 µM
[17] = test system: Proto-oncogene tyrosine-protein kinase receptor Ret (Homo sapiens), P07949 [V804L]; conditions: at 0.1 µM
[18] = test system: Proto-oncogene tyrosine-protein kinase receptor Ret (Homo sapiens), P07949 [V804L]; conditions: at 1 µM
[19] = test system: Proto-oncogene tyrosine-protein kinase receptor Ret (Homo sapiens), P07949 [Y791F]; conditions: at 0.1 µM
[20] = molecular target: Protein-tyrosine kinase 2-beta (Homo sapiens) (UniProt Q14289); conditions: at 1 µM

Compound	inhibition [1]	inhibition [2]	inhibition [3]	inhibition [4]	inhibition [5]	inhibition [6]	inhibition [7]	inhibition [8]	inhibition [9]	inhibition [10]	inhibition [11]	inhibition [12]	inhibition [13]	inhibition [14]	inhibition [15]	inhibition [16]	inhibition [17]	inhibition [18]	inhibition [19]	inhibition [20]
CCN1CCC(CC(=O)Nc2n[nH]c3nc(-c4cccs4)c(Br)cc23)CC1	6.39%	1.61%	5.44%	1.12%	6.22%	-1.25%	3.53%	2.04%	4.21%	4.9%	14.4%	-1.17%	-0.21%	-9.91%	1.65%	3.8%	0.08%	-2.04%	-1.87%	
COc1cc2ncn(-c3cc(OCc4ccccc4C(F)(F)F)c(C(N)=O)s3)c2cc1OC	32.7%	47.1%	83.5%	29.5%	79.9%	19.1%	68%	36.6%	84.9%	45%	83.5%	3.08%	3.46%	2.32%	14.5%	41.6%	10.4%	34.3%	17.9%	19.4%
Cc1ccc(C(=O)NC2CCCCC2)cc1-c1ccc(C(=O)NCC2CC2)cc1	8.57%	12.3%	12.8%	2.47%	1.67%	4.09%	-1.01%	1.21%	17.2%	6.66%	9.04%	0.19%	0.68%	3.32%	5.5%	7.84%	5.44%	4.79%	10.8%	9.58%
CCn1c(-c2nonc2N)nc2c(C#CC(C)(C)O)nc(OC[C@@H](N)c3ccccc3)cc21	2.97%	3.38%	30.9%	3.93%	39%	1.39%	27.6%	-2.3%	19.5%	7.96%	50.8%	1.13%	1.5%	-0.92%	7.49%	41.1%	2.03%	14.4%	10.7%	9.22%
N#Cc1c(NC(=O)c2cccc3ccccc23)sc2c1CCCC2	4.97%	6.56%	12.2%	4.04%	4.85%	4.77%	9.67%	3.45%	6.79%	3.17%	9.27%	2.64%	1.48%	2.95%	5.35%	5.82%	3.1%	3.6%	5.18%	5.82%
COc1ccc2cc(-c3c(-c4ccncc4)nc(-c4ccc([S+](C)[O-])cc4)n3C)ccc2c1 (centres undefined)	3.4%	2.55%	10%	2.12%	4.78%	3.93%	2.95%	-1.44%	3.24%	2.46%	4.23%	2.23%	1.18%	3.6%	4.55%	8.7%	3.54%	-0.15%	5.77%	4.13%
CCn1c(-c2nonc2N)nc2ccncc21	1.96%	8.83%	7.48%	0.54%	1.96%	2.72%	1.31%	2.31%	3.59%	0.36%	5.63%	0.98%	0.17%	3.23%	2.99%	5.58%	4.69%	-1.85%	1.52%	7.52%
